The values below come from PubChem BioAssay (NCATS).

The target in assay [1] is Glutathione peroxidase 1 (Homo sapiens) (UniProt P07203). The assay is described as follows: Primary qHTS Assay for Inhibitors of Recombinant Selenoprotein Glutathione Peroxidase 1 (GPX1) (AID 1845191). Further: nearly all actives have a fitted effect of over 65% in size. A digest of the protocol: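 GR-coupled readout: NADPH consumption tracked by fluorescence, ex 340/em 450 nm, at t=0 and after 15 min at RT. Final mix 10 nM GPX1, 1 mM GSH, 0.5 mM CHP, 0.5 mM NADPH, 100 nM GR, 0.01% BSA, following 30 min enzyme–compound preincubation.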
Sequence of Glutathione peroxidase 1 (Homo sapiens) (P07203 whole entry, looked up): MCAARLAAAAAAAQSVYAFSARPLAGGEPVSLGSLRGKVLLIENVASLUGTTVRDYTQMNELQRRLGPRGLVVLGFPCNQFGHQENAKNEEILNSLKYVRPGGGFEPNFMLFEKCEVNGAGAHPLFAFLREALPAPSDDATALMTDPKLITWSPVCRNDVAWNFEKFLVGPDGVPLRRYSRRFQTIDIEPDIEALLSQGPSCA
On the technique in general: Quantitative high-throughput screening tests each substance at several concentrations.

In assay [2] the target is Phospholipid hydroperoxide glutathione peroxidase GPX4 (Homo sapiens) (UniProt P36969). Briefly: Primary qHTS Assay for Inhibitors of Recombinant Selenoprotein Glutathione Peroxidase 4 (GPX4) (AID 1845192). Further: nearly all actives have a fitted effect of over 65% in size. A digest of the protocol:
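Steps: GPX4 plus compound, 30 min RT; add GR/GSH/NADPH master mix; start with cumene hydroperoxide; read 340/450 nm fluorescence at 0 and 15 min. Finals were 200 nM GPX4, 1 mM GSH, 0.5 mM CHP, 0.5 mM NADPH, 100 nM GR.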

Assay [3] addresses Luciferin 4-monooxygenase (Photinus pyralis) (UniProt P08659). Briefly: Primary firefly luciferase (FLuc) qHTS assay for identification of artifact compounds. (AID 1845220). Further: nearly all actives have a fitted effect of over 60% in size. The procedure, abridged: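 Enzymatic FLuc inhibition assay: compounds pre-exposed to luciferin/ATP (10 uM each) for 15 min, then purified P. pyralis enzyme at 10 nM added. Read-out: luminescence at 5 min.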

The nature of assay [4]: Primary fluorescence-based thiol-reactive (MSTI) qHTS assay for identification of artifact compounds. (AID 1845221). Further: nearly all actives have a fitted effect of over 65% in size. Further: potency means the concentration at half of the fitted maximal effect. The procedure, abridged: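 MSTI probe at 4 uM final in 2% DMSO/PBS pH 7.4; compounds, 1 h at room temperature in dark. Fluorescence Ex/Em 525/598 nm, normalised to Acetyl-MSTI and MSTI, fitted to 4-parameter Hill.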
Assay [5] relates to Nanoluciferase (engineered Oplophorus gracilirostris luciferase). Briefly: Primary Nanoluciferase (NLuc) qHTS assay for identification of artifact compounds. (AID 1845222).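 Further: NLuc secreted into diluted conditioned medium of S16 cells; series mostly up to about 54 µM.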 The procedure, abridged:
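S16 cell supernatant NLuc, 1:55; cpds qHTS; 15 min RT dark; Nano-Glo substrate 1:100, 5 min; luminescence; Hill fit of % inhibition.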

The nature of assay [6]: Primary redox qHTS assay for identification of artifact compounds. (AID 1845223). A digest of the protocol: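 Redox-cycling detection via DTT (250 uM final) oxidation coupled to Amplex Red (25 uM)/HRP (250 mU/mL) in HBSS. 15 min preincubation plus 30 min after DTT, room temperature. Ex/Em 525/598 nm; 4-parameter Hill fit against DMSO and 10 uM DA3003.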

Values without a mark were called inactive. Records with an inconclusive call do not appear. Calls of active or inactive are those of the source. The call rests on the fitted dose curve; in most records, active means well fitted curve in the direction sought with a large enough effect; inconclusive means small, poorly fitted or top-dose-only effect, or another doubt; inactive means no such curve, though single readings can be large; an effect the other way counts as inactive or inconclusive.

Sequence of Phospholipid hydroperoxide glutathione peroxidase GPX4 (Homo sapiens) (P36969 whole entry, looked up): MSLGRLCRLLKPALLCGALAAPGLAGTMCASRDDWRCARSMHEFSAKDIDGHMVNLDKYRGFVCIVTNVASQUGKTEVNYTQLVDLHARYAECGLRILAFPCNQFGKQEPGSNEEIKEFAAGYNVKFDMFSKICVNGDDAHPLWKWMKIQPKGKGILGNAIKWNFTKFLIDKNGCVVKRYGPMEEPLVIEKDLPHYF

For `CNCc1cc(-c2ccccc2F)n(S(=O)(=O)c2cccnc2)c1`, the Potency result in assay [1], in assay [2], in assay [3], in assay [4], in assay [5] and in assay [6] was “inactive” each time.
Regarding `CC(C)(C)C1CCN(C(=O)n2ncc(C(O)(c3ccccc3)c3ccccc3)n2)CC1`, the Potency entry in assay [1], in assay [2], in assay [3], in assay [4], in assay [5] and in assay [6] was “inactive” throughout.
Regarding `CC(=O)OC1CC(O)(C(C)C)C2C(OC(=O)c3ccc(O)cc3)C=C(C)C(=O)CC12C` (centres undefined), the Potency entry in assay [1], in assay [2], in assay [3], in assay [4], in assay [5] and in assay [6] was “inactive” throughout.
On to `CC(=O)OC1CC(C)C2(CCC3(CC(=O)OC3O)O2)C2(C)CCCC(C)(C)C12` (centres undefined), for which the Potency entry in assay [1], in assay [2], in assay [3], in assay [4], in assay [5] and in assay [6] was “inactive” each time.
As to `CC(C)n1c(=O)c(C(=O)NC2CC3CCC(C2)N3C[C@@H](O)CN(C)S(C)(=O)=O)cc2ccccc21` (some centres undefined), the Potency entry in assay [1], in assay [2], in assay [3], in assay [4], in assay [5] and in assay [6] was “inactive” in each case.
In the case of `O=C(Nc1ccccc1)N1CCC(Cc2cnc3ccccc3c2)CC1`, the Potency result in assay [1], in assay [2], in assay [3], in assay [4], in assay [5] and in assay [6] was “inactive” in each case.
For the compound `Cc1ccnn1-c1ccc(C(=O)N2CCN(S(=O)(=O)c3ccc(Cl)c(C(F)(F)F)c3)CC2)cc1`, the Potency entry in assay [1], in assay [2], in assay [3], in assay [4], in assay [5] and in assay [6] was “inactive” in each case.
As for `C[C@@]12C(=O)N(c3ccc(C(=O)Nc4cccc5cccnc45)cc3)C(=O)[C@@H]1[C@@H]1C=C[C@H]2C1`, the Potency entry in assay [1], in assay [2], in assay [3], in assay [4], in assay [5] and in assay [6] was “inactive” each time.
Regarding `O=[N+]([O-])c1cn2c(n1)OC[C@@H](OCc1ccc(-c3ccc(OC(F)(F)F)cc3)nc1)C2`, the Potency entry in assay [1], in assay [2], in assay [3], in assay [4], in assay [5] and in assay [6] was “inactive” in each case.
For the compound `C=C1C(=O)O[C@@H]2[C@H]3C(C)=CC(=O)C3=C(C)CC[C@@H]12`, the Potency entry in assay [1], in assay [2], in assay [3], in assay [4], in assay [5] and in assay [6] was “inactive” throughout.
For `Cc1ccccc1CN1CCn2c1nc1c(c2=O)CN(Cc2ccccc2)CC1`, the Potency entry in assay [1], in assay [2], in assay [3], in assay [4], in assay [5] and in assay [6] was “inactive” throughout.
Regarding `C=CC(=O)N1CCC(Oc2cc3c(Nc4ccc(Cl)c(Cl)c4F)ncnc3cc2OC)CC1`, the Potency entry in assay [1], in assay [2], in assay [3], in assay [4], in assay [5] and in assay [6] was “inactive” each time.
Turning to `CN(C)CCOc1cc(NS(=O)(=O)c2c(Cl)cc(C(F)(F)F)cc2Cl)ccc1Cl`, the Potency result in assay [1], in assay [2], in assay [3], in assay [4], in assay [5] and in assay [6] was “inactive” throughout.
With `CC(C)=CCCC1(C)C2CCC1(C)C(O)C2` (centres undefined), the Potency result in assay [1], in assay [2], in assay [3], in assay [5] and in assay [6] was “inactive” throughout. In addition, in assay [4], the Potency is 29.9 µM (active).
On to `Cc1nc(C(=O)N2CCC[C@H]2Cc2nnc(-c3ccccc3)o2)c(-c2ccccc2F)s1`, for which the Potency entry in assay [1], in assay [2], in assay [3], in assay [4], in assay [5] and in assay [6] was “inactive” each time.
Regarding `CC(=O)OC(C)(C)/C=C/C(=O)C(C)(O)C1C(O)CC2(C)C3CC=C(C(C)(C)C(=O)O)C(CC(=O)O)C3(C)C(=O)CC12C` (centres undefined), the Potency result in assay [1], in assay [2], in assay [3], in assay [4], in assay [5] and in assay [6] was “inactive” throughout.
Regarding `Cc1cc(N2CCN(C(=O)Oc3ccc(-c4ccccc4)cn3)CC2)c2ccccc2n1`, the Potency entry in assay [1], in assay [2], in assay [3], in assay [4], in assay [5] and in assay [6] was “inactive” throughout.
For `C=C(C)C(=O)OC1CC2(C)OC(=CC2=O)C(=C)CC2OC(=O)C(=C)C12` (centres undefined), the Potency result in assay [1], in assay [2], in assay [3], in assay [4], in assay [5] and in assay [6] was “inactive” in each case.
With `CC1(C)CN(C(=O)c2ccc(-c3cccc4nc(NC(=O)C5CC5)nn34)cc2)C1`, the Potency result in assay [1], in assay [2], in assay [3], in assay [4], in assay [5] and in assay [6] was “inactive” each time.
Consider `C=C1C(=O)OC2CC3(C)C(O)C(=O)C=C(C)C3CC12` (centres undefined), for which the Potency entry in assay [1], in assay [2], in assay [3], in assay [5] and in assay [6] was “inactive” in each case. For the same compound, the Potency in assay [4] was 2.67 µM (active).
With `NC(=O)C1=CC2C3C=CC2C(OC3=O)O1` (centres undefined), the Potency entry in assay [1], in assay [2], in assay [3], in assay [5] and in assay [6] was “inactive” throughout. For the same compound, the Potency in assay [4] is 15.8 µM (active).
For the compound `C=C1C(=O)O[C@@H]2C3C(=C(C)[C@@H](O)[C@@H](OC(=O)/C(=C/C)COC(C)=O)[C@@H]12)C(=O)[C@H]1O[C@@]31C` (some centres undefined), the Potency entry in assay [1], in assay [2], in assay [3], in assay [4], in assay [5] and in assay [6] was “inactive” throughout.
Take `CCC(C)/C=C(C)/C=C/C1=CC2=CC(=O)C3(C)OC(C)(O)C(C(=O)OC)C3C2=CO1` (centres undefined): the Potency entry in assay [1], in assay [2], in assay [3], in assay [4], in assay [5] and in assay [6] was “inactive” each time.
As to `CNc1cc2[nH]c(=O)n(-c3ccc(NC(=O)NS(=O)(=O)c4ccc(Cl)s4)cc3)c(=O)c2cc1F`, the Potency result in assay [1], in assay [2], in assay [3], in assay [4], in assay [5] and in assay [6] was “inactive” in each case.
